Laboratory results published in PubChem BioAssay AID1347426 (Functional Genomics Laboratory (NCATS/FGL), 2020).
Hit rate of the full screen: of about 31,000 sequences, about 1,400 (4.5%) were called active.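 Rule for the calls: active = median seed-adjusted z-score above 1 or below -1; inactive = the rest.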 The full list was thinned out, with actives kept by preference.

Test: Novel Modifiers of Survival Motor Neuron (SMN) Protein: Gene Identification via Genome-wide siRNA Screen;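 note: luminescence tracks full-length SMN protein made from the SMN2 reporter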
Conditions: HEK293T SMN2-luciferase reporter, siRNA knockdown, 72 h; actives lie on both sides
Method in brief: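 Genome-wide siRNA screen (10418 genes, 3 siRNAs each, 1 pmol per well) by reverse transfection in HEK293T cells stably carrying an SMN2-luciferase reporter; luminescence after 72 hours, normalized to negative-control siRNA, log10-transformed, MAD-scored.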
With UGAGAGCCCUAUUCCAGUATT against UBASH3A the median seed-adjusted z-score was -1.1 (active). In the case of GUCUGUAACUGAGCAAGGATT against YWHAZ, the median seed-adjusted z-score is reported as 0.721 (inactive). For GGCUAUGUGCGGGAGUAUATT against PI4KA, the median seed-adjusted z-score was 0 (inactive). In the case of GGUUCGAGGUAAACCCUAATT against CTPS2, the median seed-adjusted z-score is reported as 1.08 (active). For GAGUGACUGUAGAGCCUCATT against GCS1, the median seed-adjusted z-score was 0.819 (inactive). With AGGAGAUCGUCGUCACUGATT against NNMT the median seed-adjusted z-score was -0.095 (inactive). In the case of GGCAGUGUUUAUUUACUAUTT against RHBDL2, the median seed-adjusted z-score is reported as 0.0701 (inactive). With ACCGAGAGAUGGUAUAUGATT against SUPT4H1 the median seed-adjusted z-score was -1.01 (active). With GGGCCUACUUUACAUCACATT against TXNDC14 the median seed-adjusted z-score was -2.39 (active). For UGGACUUCGUGGUUCAGCATT against SULT1A1, the median seed-adjusted z-score was -0.26 (inactive). With GUGGAACAAUUGUAACAGATT against ETF1 the median seed-adjusted z-score was -1.12 (active). For CAAAUUGCCUCGUCAAAGATT against DNTT, the median seed-adjusted z-score was 0.316 (inactive). With CCAAGCAAAUAGUAGAAGATT against CYLC1 the median seed-adjusted z-score was 0.177 (inactive). With GCCGUAUAAGUGUCAAGCATT against ZNF57 the median seed-adjusted z-score was 0 (inactive). In the case of CCAACGAACAUGUACAACATT against CACNA2D3, the median seed-adjusted z-score is reported as 0.198 (inactive). With CAAAGACAAGGUCCCAUUUTT against IFI35 the median seed-adjusted z-score was 0.105 (inactive). For GGACAAUCCUUUCAUUAAUTT against HTR3C, the median seed-adjusted z-score was -0.221 (inactive). With GAUUCUACUGUCUUACUAATT against HIATL1 the median seed-adjusted z-score was 0.327 (inactive). With CUAUCACUCUGGAACUGGATT against SMC2 the median seed-adjusted z-score was -0.052 (inactive). With CCGUGUACGUGGAUGAUGATT against LPHN1 the median seed-adjusted z-score was -1.03 (active). With GGAGCCUUGUUGAUCCUUATT against FRAP1 the median seed-adjusted z-score was -1.02 (active). With CCAUCGCUUUCAGCAGACATT against DLX6 the median seed-adjusted z-score was 0.0275 (inactive). In the case of GGACCGGCCUUUUCGAAAATT against SNRNP35, the median seed-adjusted z-score is reported as 0.172 (inactive). For GCCUCACCUCAAUUGCAAATT against ANP32D, the median seed-adjusted z-score was -0.714 (inactive). With CCGUGUCCAGGAACCUAUATT against LPHN3 the median seed-adjusted z-score was -0.0576 (inactive). In the case of CUGCAGAUCUUGUGACAGATT against IMPA2, the median seed-adjusted z-score is reported as 0.0513 (inactive). For GAGGCGCACUUCAAGCAUATT against CENTA1, the median seed-adjusted z-score was -0.555 (inactive). With CGCUACCUGUCCCUGUAUATT against GPR6 the median seed-adjusted z-score was 0 (inactive). For CUACUUUCGAGACUACUUUTT against DGAT2, the median seed-adjusted z-score was 0.195 (inactive). With CCAGGCCCAUUCUACAAUATT against PEAR1 the median seed-adjusted z-score was 0.071 (inactive). With CCCUGUUAGUAACGGCAAATT against OBFC2B the median seed-adjusted z-score was -0.061 (inactive). With GACUGGAAAUGAUUCGAGATT against RTCD1 the median seed-adjusted z-score was 0.0794 (inactive). With CCACCAACGAAUACGUCUATT against PRKCSH the median seed-adjusted z-score was -0.0512 (inactive). For CACUGGAGACUUUCGCUUUTT against ZNF813, the median seed-adjusted z-score was 0.127 (inactive). With GUACAAUCGUUGACAAUGATT against PPEF1 the median seed-adjusted z-score was -0.58 (inactive). For CGGGCAUUGCCACCAAAGATT against DUX5, the median seed-adjusted z-score was -0.295 (inactive). In the case of GGAUUCUAAGUACAGAGAATT against ZNF323, the median seed-adjusted z-score is reported as -0.319 (inactive). With GAAAUACUGCGGUAUAAAATT against SYTL2 the median seed-adjusted z-score was 0.211 (inactive). In the case of CUUUGUCAGAGAUCACUUATT against PIPOX, the median seed-adjusted z-score is reported as 1.06 (active). With GAUACGUUCUGCAAUGUUATT against EPYC the median seed-adjusted z-score was 0.00264 (inactive). With CGUUUCAGUCGUUUCAAAATT against POLR2D the median seed-adjusted z-score was -3.79 (active). With CCAUCGGACUGACAGUGAATT against COPZ1 the median seed-adjusted z-score was -1.02 (active). In the case of CAUCAGCACUAGCACCUCATT against ZNF213, the median seed-adjusted z-score is reported as 1.37 (active). For GCCGUGACAUGAUAGGCAUTT against DDX41, the median seed-adjusted z-score was -0.611 (inactive). With GAAUGGAGAGAGAAUUGAATT against B2M the median seed-adjusted z-score was -0.367 (inactive). In the case of GGUAUUCCUGUUCAACAAATT against ZNF235, the median seed-adjusted z-score is reported as 0.348 (inactive). In the case of CGCCUUUCAUUUUUGCUGATT against TGM1, the median seed-adjusted z-score is reported as -0.286 (inactive). With GGACACUAUAAGAAAGGAATT against FNTA the median seed-adjusted z-score was 1.04 (active). In the case of AAAUCACACCAAACACUUATT against STX11, the median seed-adjusted z-score is reported as -0.518 (inactive). With GUAAGUCCCUUUAUUCACATT against GFRA4 the median seed-adjusted z-score was -1.59 (active). In the case of GCAACUCCAUGUUUCAUAATT against PRMT1, the median seed-adjusted z-score is reported as -0.596 (inactive). In the case of CAACGGCAACGGAGAGGAUTT against SLC24A6, the median seed-adjusted z-score is reported as -0.792 (inactive). In the case of AUCCUUAUUUGACACGAAATT against HOXC8, the median seed-adjusted z-score is reported as -0.0285 (inactive). In the case of GCAUUAGUCUGACAGUACATT against MRGPRX3, the median seed-adjusted z-score is reported as -0.175 (inactive).
